In PubChem BioAssay AID463173 (ICCB-Longwood Screening Facility, Harvard Medical School, 2010):
Among all 52,000 compounds or so, about 4,300 (8.3%) were called active. Only a selection was taken, and actives are over-represented in it overall. A number with no mark means an inactive call. Cut-off read from the data, not from the text of the source: active = survival mostly below about 52% (no sharp cut-off); inactive = mostly above about 56%.

system: DeltatarO mutant; test: S. aureus survival, RN4220 and DeltatarO strains – OD600, teichoic acid synthesis inhibitors, primary screen (AID 463173); settings: S. aureus RN4220 wild type/DeltatarO growth, OD600, 18 h, active compounds read low, screened at 18.75 µg/mL (by protocol)

Row | SMILES | survival
1 | CCc1ccc(-c2cn3c(n2)sc2cc(C(=O)NCC(C)c4ccccc4)ccc23)cc1 (stereo not drawn) | 69%
2 | COc1cc(C(=O)OCc2cc(=O)n3nc(C(C)C)sc3n2)cc(OC)c1OC | 99%
3 | COc1cccc(Nc2nc3cc(Cl)c(Cl)cc3nc2-n2nc(C)cc2C)c1 | 98%
4 | COc1ccc(C2(C(=O)N3CCCC3)CCCC2)cc1OC | 89%
5 | Cc1ccc2cc3cc(C(=O)N4CCN(c5ccc(Cl)cc5)CC4)oc3nc2c1 | 85%
6 | CN=C1SC(CC(=O)NC)C(=O)N1C (stereo not drawn) | 86%
7 | CCOc1ccc(N(CC)C(=O)c2cc3c(s2)-c2ccccc2OC3)cc1 | 76%
8 | CCc1nn(CC(=O)Nc2ccc(N(CC)CC)cc2C)c(=O)c2cc3sccc3n12 | 77%
9 | CCN(C(=O)Cn1c(SCC(=O)NCc2ccccc2)nc2ccccc21)c1cccc(C)c1 | 65%
10 | O=C(Nc1ccc(F)cc1F)C1CCN(c2ncccn2)CC1 | 58%
11 | Cc1cccc(OCC(=O)OC2CCN(C)CC2)c1 | 100%
12 | Cc1oc2c(c1C(=O)NCCO)CCCC2 | 85%
13 | COc1ccc(-c2cc(C(=O)Nc3c(C)nn(Cc4ccc(C)cc4)c3C)no2)cc1OC | 60%
14 | CCCCN(Cc1ccccc1)C(=O)c1oc(=O)c2ccccc2c1-c1ccc(C)cc1 | 8% (active)
15 | CC1=C(C(=O)OC2CCCC2)C(c2c(Cl)cccc2Cl)CC(=O)N1 (stereo not drawn) | 71%
16 | Oc1c(C(c2ccccc2F)N2CCN(c3ccccc3F)CC2)sc2nc(-c3ccco3)nn12 (stereo not drawn) | 87%
17 | NC(CSC1CCCCO1)C(=O)O (stereo not drawn) | 73%
18 | O=C(Nc1nnc(S(=O)(=O)N2CCN(c3ccc(F)cc3)CC2)s1)c1ccc(Cl)cc1 | 57%
19 | COc1ccc(-c2c(C)nn3c(-c4ccccc4)cc(C)nc23)cc1OC | 38% (active)
20 | COc1cc(CNc2ccc3[nH]c(=O)[nH]c3c2)cc(Cl)c1OCc1ccccc1F | 78%
21 | Cc1ccc(C)c2nc(SCC(=O)OC(C)C)c(C#N)cc12 | 92%
22 | COc1ccc2oc(=O)cc(CN3CCN(C(=O)c4ccccc4)CC3)c2c1 | 41% (active)
23 | CCC1=Nc2cc(C(=O)NC3CCCC3)ccc2Sc2ccc(Cl)cc21 | 58%
